PubChem BioAssay (NCI)
The panel holds about 79,000 compounds, 15% with a hit somewhere; the sample as a whole holds those more often. Calls of active or inactive are those of the source. Rule as the data show it: active = growth inhibition above about 70%; inactive = the rest.

How the values were obtained:
[1] = NCI Yeast Anticancer Drug Screen. Data for the sgs1 strain (AID 173);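 also: 0% = growth of vehicle-only control cultures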; conditions: S. cerevisiae sgs1 mutant, hits give high values
Outline: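 Yeast mutant strains carrying defined defects in DNA damage repair or cell cycle control were exposed to test compounds. Growth inhibition was scored against vehicle-treated controls.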

[2] = NCI Yeast Anticancer Drug Screen. Data for the mlh1 rad18 strain (AID 175); conditions: S. cerevisiae mlh1 rad18 strain growth inhibition, hits give high values
Outline: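 Growth inhibition of the yeast strain was measured after compound exposure and expressed relative to vehicle-treated controls. The strain carries defined defects in DNA damage repair.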

[3] = NCI Yeast Anticancer Drug Screen. Data for the rad18 strain (AID 177); conditions: S. cerevisiae rad18 mutant growth inhibition, hits give high values
Outline: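 Yeast carrying a defined DNA damage repair alteration were exposed to compounds. Growth inhibition was expressed relative to vehicle-treated controls.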

[4] = NCI Yeast Anticancer Drug Screen. Data for the wt1 strain (AID 149);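 also: 0% = growth of vehicle-treated wt1 cultures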; conditions: S. cerevisiae wt1 strain (SPY 50644) growth inhibition, hits give high values
Outline: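 wt1 strain grown with compound or vehicle; inhibition taken from the growth difference.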

[5] = NCI Yeast Anticancer Drug Screen. Data for the rad50EPP+ strain (AID 151);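 also: 0% = growth of vehicle-treated control cultures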; conditions: S. cerevisiae rad50 mutant strain, hits give high values
Outline: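 Yeast strain carrying rad50 alteration (rad50EPP+) exposed to compounds; growth inhibition measured relative to vehicle-treated controls.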

[6] = NCI Yeast Anticancer Drug Screen. Data for the mgt1 strain (AID 153); conditions: S. cerevisiae mgt1 mutant growth inhibition, hits give high values
Outline: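 Yeast mgt1 strain (DNA repair/cell-cycle alteration panel) exposed to compounds; growth inhibition measured relative to vehicle-treated controls.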

[7] = NCI Yeast Anticancer Drug Screen. Data for the rad50 strain (AID 155);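 also: 0% = growth of vehicle-only cultures of the same strain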; conditions: S. cerevisiae rad50 strain growth inhibition, hits give high values
Outline: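 DNA repair mutant yeast, compound exposure, growth read-out; inhibition is taken relative to vehicle.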

[8] = NCI Yeast Anticancer Drug Screen. Data for the mec2-1 strain (AID 157); conditions: S. cerevisiae mec2-1 strain, hits give high values
Outline: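 mec2-1 yeast strain, carrying an alteration in DNA damage repair or cell cycle control, was exposed to compounds; growth inhibition was measured relative to vehicle-treated controls.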

[9] = NCI Yeast Anticancer Drug Screen. Data for the rad14 strain (AID 159);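 also: 0% = growth of vehicle-treated control cultures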; conditions: S. cerevisiae rad14 strain growth inhibition, hits give high values
Outline: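 DNA repair-defective yeast, compound-exposed; % growth inhibition derived by comparison with vehicle-treated controls.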

[10] = NCI Yeast Anticancer Drug Screen. Data for the sgs1 mgt1 strain (AID 161);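 also: 0% = growth of cultures given vehicle only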; conditions: S. cerevisiae sgs1 mgt1 strain, hits give high values
Outline: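 Percent growth inhibition was derived by comparing compound-exposed mutant yeast with vehicle-exposed cultures. The strain carries alterations in DNA damage repair.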

[11] = NCI Yeast Anticancer Drug Screen. Data for the cln2 rad14 strain (AID 165);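 also: 0% = growth equal to vehicle treated cultures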; conditions: S. cerevisiae cln2 rad14 strain, hits give high values
Outline: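 Yeast carrying cln2 and rad14 alterations (cell cycle control and DNA damage repair) were exposed to compounds. Growth inhibition was measured against vehicle-treated controls.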

[12] = NCI Yeast Anticancer Drug Screen. Data for the bub3 strain (AID 167); conditions: S. cerevisiae bub3 mutant strain, hits give high values
Outline: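 In this screen, a yeast mutant lacking normal mitotic checkpoint function is challenged with compound. Relative growth versus vehicle gives the inhibition value.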

[13] = NCI Yeast Anticancer Drug Screen. Data for the wt2 strain (AID 169);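 also: 0% = growth of vehicle-treated yeast cultures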; conditions: S. cerevisiae wt2 strain growth inhibition, hits give high values
Outline: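 Yeast cells were exposed to test compounds, and growth inhibition was measured relative to vehicle-treated controls.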

[14] = NCI Yeast Anticancer Drug Screen. Data for the CLN2oe strain (AID 163);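 also: 0% = growth of vehicle-only control cultures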; conditions: S. cerevisiae CLN2oe strain, hits give high values
Outline: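 Yeast cells carrying a defined cell-cycle control alteration were exposed to test compounds. Growth inhibition was scored against vehicle-treated control cultures.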

[15] = NCI Yeast Anticancer Drug Screen. Data for the mlh1 strain (AID 171);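 also: 0% = growth of vehicle-treated control cultures of the same strain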; conditions: S. cerevisiae mlh1 strain growth inhibition, hits give high values
Outline: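 Yeast carrying a defined genetic alteration in DNA damage repair or cell cycle control were exposed to test compounds. Growth inhibition was measured relative to vehicle-treated controls.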

[16] = at 5.0 µM (retest, dose inferred, filed as 0.5)
[17] = at 50.0 µM (retest, dose inferred, filed as 5.0)

Measured: growth inhibition

Cc1c(C(=O)C(=O)c2ccccc2)c(C)c(C(=O)C(=O)c2ccccc2)c(C)c1C(=O)C(=O)c1ccccc1
inactive: [1]; at 1.2 µM 0% | [1]; at 3.7 µM 0% | [1]; at 11.0 µM -4% | [1]; at 33.0 µM -5% | [1]; at 100.0 µM -13% | [2]; [16] 9% | [3]; at 1.2 µM -3% | [3]; at 3.7 µM -4% | [3]; at 11.0 µM -6% | [3]; at 33.0 µM -13% | [3]; at 100.0 µM -20%
active: [2]; [17] 87% | [2]; at 50.0 µM 72.5%

CC[C@@]1(O)C(=O)OCc2c1cc1n(c2=O)Cc2cc3c(N)cccc3nc2-1
inactive: [4]; at 1.2 µM 22% | [4]; at 3.7 µM 13% | [4]; at 11.0 µM 7% | [4]; at 33.0 µM 8% | [4]; at 100.0 µM -1% | [5]; at 1.2 µM 13% | [5]; at 3.7 µM 30% | [5]; at 11.0 µM 53% | [5]; at 33.0 µM 54% | [5]; at 100.0 µM 52% | [6]; at 1.2 µM 4% | [6]; at 3.7 µM -3% | [6]; at 11.0 µM 9% | [6]; at 33.0 µM 2% | [6]; at 100.0 µM 5% | [8]; at 1.2 µM -7% | [8]; at 3.7 µM -1% | [8]; [16] 2% | [8]; at 11.0 µM 18% | [8]; at 33.0 µM 23% | [8]; [17] 5% | [8]; at 50.0 µM 36.7% | [8]; at 100.0 µM 30% | [9]; at 1.2 µM -20% | [9]; at 3.7 µM -29% | [9]; at 11.0 µM -25% | [9]; at 33.0 µM -24% | [9]; at 100.0 µM -33% | [10]; [16] 1% | [10]; [17] 14% | [10]; at 50.0 µM 19.9% | [11]; [16] 35% | [11]; [17] -11% | [11]; at 50.0 µM -8.35% | [12]; at 1.2 µM -28% | [12]; at 3.7 µM -32% | [12]; [16] -1% | [12]; at 11.0 µM -26% | [12]; at 33.0 µM -7% | [12]; [17] 1% | [12]; at 50.0 µM -0.65% | [12]; at 100.0 µM -30% | [13]; at 1.2 µM -16% | [13]; at 3.7 µM -9% | [13]; at 11.0 µM -8% | [13]; at 33.0 µM -3% | [13]; at 100.0 µM -16% | [1]; at 1.2 µM 0% | [1]; at 3.7 µM -2% | [1]; at 11.0 µM 5% | [1]; at 33.0 µM 5% | [1]; at 100.0 µM 8% | [2]; [16] -6% | [2]; [17] 1% | [2]; at 50.0 µM 5.1%
active: [7]; at 1.2 µM 70% | [7]; at 3.7 µM 87% | [7]; [16] 81% | [7]; at 11.0 µM 88% | [7]; at 33.0 µM 86% | [7]; [17] 84% | [7]; at 50.0 µM 88% | [7]; at 100.0 µM 83%

COc1cc2c3c(cccc3c1)C(=O)N(CCN(C)C)C2=O
inactive: [4]; at 1.2 µM -6% | [4]; at 3.7 µM -11% | [4]; at 11.0 µM -10% | [4]; at 33.0 µM -1% | [4]; at 100.0 µM 2% | [5]; at 1.2 µM -23% | [5]; at 3.7 µM 1% | [5]; at 11.0 µM 8% | [5]; at 33.0 µM 34% | [6]; at 1.2 µM -24% | [6]; at 3.7 µM -22% | [6]; at 11.0 µM -32% | [6]; at 33.0 µM -23% | [6]; at 100.0 µM -7% | [7]; at 1.2 µM 10% | [7]; at 3.7 µM 0% | [7]; [16] 23% | [7]; at 11.0 µM 29% | [7]; at 33.0 µM 61% | [8]; at 1.2 µM -17% | [8]; at 3.7 µM -11% | [8]; [16] 8% | [8]; at 11.0 µM -23% | [8]; at 33.0 µM -19% | [8]; [17] 11% | [8]; at 50.0 µM -5.45% | [8]; at 100.0 µM 9% | [9]; at 1.2 µM -33% | [9]; at 3.7 µM -18% | [9]; at 11.0 µM -24% | [9]; at 33.0 µM -3% | [9]; at 100.0 µM -14% | [10]; [16] 13% | [10]; [17] 23% | [10]; at 50.0 µM -13.1% | [14]; at 1.2 µM -5% | [14]; at 3.7 µM 13% | [14]; at 11.0 µM 25% | [14]; at 33.0 µM 34% | [14]; at 100.0 µM 21% | [11]; [16] 0% | [11]; [17] 3% | [11]; at 50.0 µM -5.5% | [12]; at 1.2 µM -13% | [12]; at 3.7 µM -12% | [12]; [16] 21% | [12]; at 11.0 µM -9% | [12]; at 33.0 µM -10% | [12]; [17] 21% | [12]; at 50.0 µM -34% | [12]; at 100.0 µM -4% | [13]; at 1.2 µM -2% | [13]; at 3.7 µM 1% | [13]; at 11.0 µM -23% | [13]; at 33.0 µM -12% | [13]; at 100.0 µM 5% | [15]; at 1.2 µM -39% | [15]; at 3.7 µM 3% | [15]; at 11.0 µM -19% | [15]; at 33.0 µM -9% | [15]; at 100.0 µM 0% | [1]; at 1.2 µM -21% | [1]; at 3.7 µM -14% | [1]; at 11.0 µM -22% | [1]; at 33.0 µM -15% | [1]; at 100.0 µM -11% | [2]; [16] 42% | [2]; [17] 55% | [2]; at 50.0 µM -50.4% | [3]; at 1.2 µM -34% | [3]; at 3.7 µM -18% | [3]; at 11.0 µM -23% | [3]; at 33.0 µM -15% | [3]; at 100.0 µM -27%
active: [5]; at 100.0 µM 78% | [7]; [17] 77% | [7]; at 50.0 µM 71.6% | [7]; at 100.0 µM 88%
